Results from PubChem BioAssay (NCATS).
Inconclusive results are not listed. The source made the active and inactive calls. Calls follow the shape of the dose curve; as a rule, active = well fitted inhibition curve with a large enough effect; inconclusive = small, poorly fitted or top-dose-only effect; inactive = flat fitted curve, though single readings scatter.

The compounds below were run against Ubiquitin carboxyl-terminal hydrolase 1 (Homo sapiens) (UniProt O94782) (assay: Inhibitors of USP1/UAF1: Pilot qHTS (AID 504865;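 also: rhodamine fluorescence freed from ubiquitin-rhodamine substrate followed over time; top concentration of the series differs between compounds; nearly all actives have a fitted effect of over 35% in size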)). Details: purified USP1/UAF1, Ub-rhodamine cleavage fluorescence; series mostly up to 54.9 µM.
Sequence of Ubiquitin carboxyl-terminal hydrolase 1 (Homo sapiens) (O94782 whole entry, looked up): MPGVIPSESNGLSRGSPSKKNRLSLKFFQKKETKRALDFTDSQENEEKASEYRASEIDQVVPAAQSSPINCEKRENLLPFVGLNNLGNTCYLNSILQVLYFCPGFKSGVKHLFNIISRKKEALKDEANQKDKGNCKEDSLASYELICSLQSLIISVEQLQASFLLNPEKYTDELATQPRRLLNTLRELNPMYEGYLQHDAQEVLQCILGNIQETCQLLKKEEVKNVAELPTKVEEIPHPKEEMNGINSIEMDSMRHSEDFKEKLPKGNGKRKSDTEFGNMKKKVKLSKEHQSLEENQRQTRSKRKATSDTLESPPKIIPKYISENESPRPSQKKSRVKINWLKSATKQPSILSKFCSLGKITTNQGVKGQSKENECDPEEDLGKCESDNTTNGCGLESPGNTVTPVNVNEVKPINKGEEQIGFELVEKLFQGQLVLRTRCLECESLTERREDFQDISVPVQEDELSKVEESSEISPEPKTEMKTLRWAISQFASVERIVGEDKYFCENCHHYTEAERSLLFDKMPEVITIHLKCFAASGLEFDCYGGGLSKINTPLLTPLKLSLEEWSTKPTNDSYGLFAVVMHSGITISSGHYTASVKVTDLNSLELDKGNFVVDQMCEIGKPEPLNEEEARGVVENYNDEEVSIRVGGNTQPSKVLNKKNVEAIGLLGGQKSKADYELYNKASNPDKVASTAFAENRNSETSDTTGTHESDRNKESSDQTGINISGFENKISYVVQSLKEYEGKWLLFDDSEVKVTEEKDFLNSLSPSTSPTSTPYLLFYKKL
How it was run: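 Kinetic fluorescence assay: 1nM USP1/UAF1, 15 min compound preincubation, then 150nM Ub-Rho; 480/540 nm.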

Potency, inactive:
COCCNc1ncnc2ccc(-c3ccccc3OC)cc12, O=c1c(-c2cccc(F)c2)nc2cncnc2n1Cc1ccc(F)cc1, CS(=O)(=O)Nc1cccc(-c2nc(Nc3ccncc3)c3ccccc3n2)c1, O=c1c(CCc2ccccc2)nc2cnc(N3CCNCC3)nc2n1Cc1cccs1, COc1ccccc1-c1nc(Nc2ccncc2)c2ccccc2n1, COc1ccc(Oc2ncc3nc(-c4ccc(F)cc4)c(=O)n(C[C@H]4CCCO4)c3n2)cc1, COCCn1c(=O)c(CCc2ccccc2)nc2cnc(Oc3ccccc3)nc21, CN(C)c1ncc2nc(-c3ccccc3)c(=O)n(C)c2n1, COc1ncc2nc(-c3ccccc3)c(=O)n(CCc3ccccc3)c2n1, CN(C)c1ccc(-c2cncnc2NCCN2CCOCC2)cc1, COc1ccc(-c2nc3cnc(N4CCN(C)CC4)nc3n(CCc3ccccc3)c2=O)cc1, COc1ccccc1CNc1cc(-c2cccnc2)ncn1, CCNc1ncc2nc(CCc3ccccc3)c(=O)n(Cc3cccc(OC)c3)c2n1, CN(Cc1ccco1)c1ncnc2ccc(-c3cccc(NS(C)(=O)=O)c3)cc12, CN(C)c1nc(-c2cccc(C#N)c2)nc2ccccc12, CN1CCN(c2ncnc3ccc(-c4cccc(C#N)c4)cc23)CC1, COc1cccc(Nc2ncc3ncc(=O)n(Cc4ccc(F)cc4)c3n2)c1, COc1cccc(-c2ccc3ncnc(N4CCNCC4)c3c2)c1, N#CCCn1c(=O)c(-c2ccc(Cl)cc2)nc2cnc(N3CCOCC3)nc21, CCNc1ncc2nc(-c3ccc(OC)cc3)c(=O)n(C)c2n1, O=c1c(CCc2ccccc2)nc2cnc(Nc3ccccc3)nc2n1C[C@H]1CCCO1, CN(C)c1ccc(-c2cc(N(C)Cc3ccco3)ncn2)cc1, COc1ccccc1CNc1ccnc(-c2cccnc2)n1, CN(C)c1ncnc2ccc(-c3cccc(NS(C)(=O)=O)c3)cc12, CN1CCN(c2ncnc3ccc(-c4ccccc4C(F)(F)F)cc23)CC1, COc1ccc2[nH]cc(CCNc3ncncc3-c3ccccc3OC)c2c1, COCCn1c(=O)c(-c2ccccc2)nc2cnc(Oc3cccc(Cl)c3)nc21, Cc1cnc(CNc2ncnc3ccc(-c4ccc(N(C)C)cc4)cc23)cn1, COc1ccc(Oc2ncc3nc(-c4cc(F)cc(F)c4)c(=O)n(C4CC4)c3n2)cc1, COc1ccccc1-c1ccc2ncnc(N3CCNCC3)c2c1, O=c1c(CCc2ccccc2)nc2cnc(Oc3ccccc3)nc2n1C1CC1, Cn1c(=O)c(-c2ccc(Cl)cc2)nc2cncnc21, CCNc1ncc2nc(CCc3ccccc3)c(=O)n(CCC#N)c2n1, COc1ccc2[nH]cc(CCNc3cc(-c4cccc(C#N)c4)ncn3)c2c1, CN(C)c1ncc2nc(CCc3ccccc3)c(=O)n(CCC#N)c2n1, COc1ccccc1-c1ccc2ncnc(N3CCOCC3)c2c1, COc1ccccc1CNc1cc(-c2ccccc2CN(C)C)ncn1, Cc1cnc(CNc2ncnc3ccc(-c4ccccc4C)cc23)cn1
